Source: PubChem BioAssay AID504332 (National Center for Advancing Translational Sciences (NCATS), 2011)
The campaign covered roughly 350,000 compounds. About 31,000 (8.9%) were called active. Not shown: some 15% with an inconclusive outcome. The sample holds actives, similar compounds and a random draw of the others, so the mix is not that of the screen. Calls follow the shape of the dose curve; as a rule, active = well fitted inhibition curve with a large enough effect; inconclusive = small, poorly fitted or top-dose-only effect; inactive = no such curve, though single readings can be large or run the other way.

target: Histone-lysine N-methyltransferase EHMT2 (Homo sapiens) (UniProt Q96KQ7); test: qHTS Assay for Inhibitors of Histone Lysine Methyltransferase G9a; details: G9a H3K9 monomethylation, AlphaScreen, 2 h; series mostly up to 59 µM; also: nearly all actives have a fitted effect of over 75% in size
Sequence (Q96KQ7 913-1193 limits assumed): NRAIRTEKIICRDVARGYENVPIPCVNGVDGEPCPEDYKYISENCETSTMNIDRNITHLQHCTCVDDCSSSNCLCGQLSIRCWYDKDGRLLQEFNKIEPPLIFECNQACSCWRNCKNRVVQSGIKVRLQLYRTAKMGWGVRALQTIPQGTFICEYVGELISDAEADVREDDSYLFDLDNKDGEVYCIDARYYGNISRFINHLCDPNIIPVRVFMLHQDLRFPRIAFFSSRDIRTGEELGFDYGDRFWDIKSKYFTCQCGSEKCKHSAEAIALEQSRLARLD
In short: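 Readings reflect AlphaScreen signal from monomethyl-H3K9 antibody detection. HMT at 20 nM; substrate b-H3K9 500 nM; cofactor SAM 20 uM; 2 h RT reaction; compounds tested as titrations in qHTS with 15 min preincubation.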
% is scaled to controls: 0 for no effect and ±100 for the full control effect; potency is read from the fitted curve at half-maximal effect.

Potency, active:
CC1CCc2c(sc3nc4n(c(=O)c23)CCS4)C1 (configuration not stated) 50.1 µM
O=C(CN1CCN(Cc2ccccc2)CC1)Nc1ccc(F)c(F)c1 7.08 µM
Cc1cc(C(=O)N/N=C/c2ccccn2)c2ccccc2n1 12.6 µM
C=CCn1c(-c2ccc3[nH]c(C)c(C)c3c2)n[nH]c1=S 1 µM
Cc1ccc(-c2cnc(NCc3ccc(C(C)C)cc3)n2C)cc1 2.82 µM
Cc1ccccc1OCC(=O)Nc1nnc(S(=O)(=O)N2CCCC2)s1 2.24 µM
COc1ccccc1N1CCN(Cc2ccc(OC)c3ccccc23)CC1 8.91 µM
C=CCn1c(SCn2nnc3ccccc3c2=O)nnc1-c1ccc(Cl)cc1 44.7 µM
S=C(Cc1ccc(Cl)cc1)N1CCOCC1 14.1 µM
CC1=C/C(=N\OS(=O)(=O)c2ccccc2)C=CC1=O 2.51 µM

Potency, inactive:
COc1ccc(N(C(=O)c2cccnc2)S(=O)(=O)c2ccc(OC)c(OC)c2)cc1
CCOC(=O)Cn1c(=O)n(Cc2ccc(OC)cc2)c(=O)c2cccnc21
O=C(c1ccc(S(=O)(=O)N2CCCC2)cc1)N1CCN(c2ccccc2F)CC1
COc1ccc(-c2cn3c(n2)sc2cc(C(=O)Nc4ccc(F)cc4)ccc23)cc1
COc1ccc(-c2noc(-c3ccc(N4CCN(c5ccccc5)CC4)c([N+](=O)[O-])c3)n2)cc1OC
CCOc1ccccc1NC(=O)CN1CCN(S(=O)(=O)c2ccc(Br)cc2)CC1
COc1ccc(C2CC(=O)NC(=O)C2)cc1
COc1ccc(CCN=C2SCC(=O)N2Cc2ccccc2)cc1OC
COc1cc(CN(C(=O)c2ccccc2Br)c2ccccn2)cc(OC)c1OC
CC(C)Nc1nnc(SCC(=O)/C=C2\N(C)c3ccccc3C2(C)C)s1
CSCC[C@H](NC(=O)N1CCn2c1nc1ccccc12)C(=O)NCc1ccc2c(c1)OCO2
COc1cc(C(=O)Nc2oc(-c3ccccc3)c(-c3ccccc3)c2C#N)cc(OC)c1OC
Cn1ccc2cc(S(=O)(=O)N3CCCC(C(=O)NCc4ccccc4F)C3)ccc21 (configuration not stated)
CC1(C)O[C@@H]2CC3C4C[C@H](F)C5=CC(=O)C=CC5(C)C4C(O)CC3(C)[C@]2(C(=O)CO)O1 (some centres not stated)
COc1cc(NS(=O)(=O)c2cccs2)cc(OC)c1
Cc1cccc(C)c1OCC(=O)NC(Cc1c[nH]c2ccccc12)C(=O)O (configuration not stated)
CCc1ccc(S(=O)(=O)c2nnn3c2nc(NCc2ccccc2OC)c2cc(Cl)ccc23)cc1
O=C(Nc1ccc2nc(SCC(=O)N3CCc4ccccc43)sc2c1)c1ccccc1F
CCOc1ccccc1C(=O)Nc1ccc(S(=O)(=O)N2CCCCC2c2cccnc2)cc1 (configuration not stated)
CC(=O)NC(=S)Nc1ccc(NC(=S)NC(=O)c2ccc([N+](=O)[O-])cc2)cc1
CCn1c(=O)cc(SCC(=O)NCc2ccc3c(c2)OCO3)c2ccccc21
CCOc1cc(/C=N/O)ccc1OCc1ccccc1F
FC(F)(F)c1cc(Nc2nc3ccccc3c3nncn23)ccc1Cl
CN(Cc1ccccc1)C(=O)CCS(=O)(=O)c1cc(Br)cc2c1N(C(=O)C1CC1)CC2
COc1ccccc1-c1nc(C#N)c(N2CCC(C(N)=O)CC2)o1
Cn1nc(-c2ccccc2)c(-c2ccccc2)c(C(=O)Nc2ccc(S(N)(=O)=O)cc2)c1=O
Cc1ccc(S(=O)(=O)NCCC(=O)NCc2ccc(Cl)cc2)cc1C
COc1ccccc1N1N=C(c2cccs2)CC1c1ccccc1 (configuration not stated)
COc1ccc(NC(=O)CCN2CCN(CCO)CC2)cc1
COc1ccc(S(=O)(=O)N2CCN(C(C)C(=O)Nc3ccc(C(C)C)cc3)CC2)cc1 (configuration not stated)
Cc1ccc(NS(=O)(=O)c2ccc(N/N=C/c3ccccc3OCC(=O)O)c([N+](=O)[O-])c2)c(C)c1

activity, negative = inhibition, inactive:
CCn1c2ccccc2c2cc(NC(=S)N3CCOCC3)ccc21 7.32% [at 12.7 µM]
COc1ccc2[nH]cc(/C=C(/C#N)S(=O)(=O)c3ccccc3)c2c1 -5.58% [at 102 µM]
CCOC(=O)CCCNC(=O)COC(=O)/C=C/c1ccc2c(c1)OCO2 2.73% [at 102 µM]
COC(=O)c1ccc(CSc2ccc(S(=O)(=O)N3CCCCC3)cn2)cc1 -3.87% [at 12.7 µM]
COc1ccccc1-n1c(CNC(=O)c2ccccc2)nnc1SCC(=O)Nc1nnc(C)s1 -4.37% [at 102 µM]
Cc1ccccc1CSc1nnc(-c2cccnc2)n1N 3.07% [at 12.7 µM]
